From PubChem BioAssay
In the library only some 5.9% were active in any assay of this set; here they are far more common.
GLP1R cytotox = cytotoxicity counter-screen for GLP-1 receptor inverse agonists | HEK293 cAMP-luciferase reporter cells, luminescence, 24 h | Potency, µM (highest dose often 38.3 µM), most hits filed as inhibitors | actives 0.13% (n = 410,000);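 further: loss of luciferase light is scored as toxicity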
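Luminescence readout: signal drop marks cytotoxicity. Plated cells grew 12 h at 37 °C, 5% CO2, received 23 nL compound for 24 h, then got luciferase reagent, read after 12 min at RT.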
VP16 counter = Gal4-VP16 reporter inhibition counter-screen | Potency, µM (doses to about 53.6 µM), usual class: inhibitors | actives 3.5% (n = 310,000) | AID 2546 | Drosophila S2 Gal4-VP16 UAS-luciferase, luminescence, 20 h;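 further: Gal4-VP16 expression switched on by copper sulfate through the metallothionein promoter; nearly all actives have a fitted effect of over 50% in size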
GLP-1R inv ag = acts as inverse agonist at human GLP-1 receptor; HEK293 GLP-1R CRE-luciferase, luminescence, 24 h; GLP-1R form is constitutively active; Potency, µM (top dose mostly 38.3 µM), usual class: inhibitors; actives 1.6% (n = 410,000); further: nearly all actives have a fitted effect of over 55% in size
Target sequence (P43220 whole entry, looked up): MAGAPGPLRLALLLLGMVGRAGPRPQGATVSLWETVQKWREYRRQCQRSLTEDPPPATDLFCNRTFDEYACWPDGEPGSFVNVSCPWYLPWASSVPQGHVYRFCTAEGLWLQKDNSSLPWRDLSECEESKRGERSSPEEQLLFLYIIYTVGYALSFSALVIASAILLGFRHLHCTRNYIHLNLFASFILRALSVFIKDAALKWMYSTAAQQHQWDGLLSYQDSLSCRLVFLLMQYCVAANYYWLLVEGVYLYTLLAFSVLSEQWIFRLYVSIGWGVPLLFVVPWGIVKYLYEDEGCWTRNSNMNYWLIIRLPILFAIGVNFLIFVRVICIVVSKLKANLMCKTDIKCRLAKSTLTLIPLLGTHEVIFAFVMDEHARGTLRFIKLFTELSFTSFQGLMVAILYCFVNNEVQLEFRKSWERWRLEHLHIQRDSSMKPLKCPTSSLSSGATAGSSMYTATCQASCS
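Assay principle: reduced luminescence from a cAMP-responsive reporter in HEK293 cells co-expressing a constitutively active GLP-1R. Conditions: 24 hr compound incubation, 37 deg C, 5% CO2.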
GLP1R ag = agonists of human GLP-1 receptor. P43220. HEK293 GLP-1R CRE-luciferase, luminescence, 4-6 h; cells express a hypersensitive GLP-1R form. Potency, µM (top dose mostly 45.6 µM), most hits filed as activators. actives 0.007% (n = 380,000)
RORg inh = blocks mouse ROR gamma transcriptional activity | P51450 | Drosophila S2 Gal4-RORgamma UAS-luciferase reporter, 20 h | Potency, µM (highest dose often 53.6 µM), hits mostly inhibitors | actives 5.4% (n = 310,000) | AID 2551; further: nearly all actives have a fitted effect of over 60% in size
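ROR gamma transcriptional activity was tracked as Gal4-UAS luciferase output in stably transfected Drosophila Schneider cells, with compound added 1 hr before 700 uM copper sulfate induction and a 20 hr ambient-temperature incubation.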
A number is an active result; – = inactive; ? = inconclusive; · = no result given; [ ] = dose if it differs, or a comment. The call rests on the fitted dose curve; in most records, active means well fitted curve in the direction sought with a large enough effect; inconclusive means small, poorly fitted or top-dose-only effect, or another doubt; inactive means no such curve, though single readings can be large; an effect the other way counts as inactive or inconclusive.

SMILES | GLP1R cytotox | VP16 counter | GLP-1R inv ag | GLP1R ag | RORg inh
COc1ccc(N2CCN(C(=O)Nc3cccc(C(F)(F)F)c3)CC2)cc1 | – | – | 10µM | – | –
CCOC(=O)C(CC)/C(C)=N\NC(=O)c1ccccc1O (stereo unspecified) | – | 13µM | ? | – | 10µM
COc1ccc(N2C(=O)C(CC(=O)Nc3ccc(F)cc3)N(CCC3=CCCCC3)C2=O)cc1 (stereo unspecified) | – | · | – | · | ·
O=C(Nc1ccc(F)cc1F)NC1CCN(Cc2c(F)cccc2Cl)CC1 | – | – | 8.9µM | – | –
COc1ccc(CCNC(=S)Nc2cc(C)ccc2C)cc1 | ? | – | ? | – | –
CC(=O)Nc1c(C)nn(-c2ccccc2)c1N1CCC(C(=O)Nc2ccc(Cl)cc2C)CC1 | – | · | – | · | ·
Clc1ccc(/C=N/Nc2nc(Cl)nc3ccccc23)cc1 | – | ? | – | – | –
O=C(Nc1ncc(Cc2cccc(Cl)c2Cl)s1)c1ccc([N+](=O)[O-])cc1 | – | – | – | – | –
CCOC(=O)c1ccc(NC(=O)c2nc[nH]c2C(=O)N[C@@H](CC(C)C)C(=O)OC(C)(C)C)cc1 | – | 6.3µM | – | – | 2.5µM
Cc1nn2c(N3CCN(C)CC3)cc(C(C)(C)C)nc2c1-c1ccccc1 | ? | ? | 7.08µM | ? | ?
Cc1ccc(NC(=O)CN2CCN(C3CCCCC3)C(=O)C2=O)cc1 | – | · | – | · | ·
Cc1onc(-c2ccccc2Cl)c1C(=O)Nc1nnc(-c2ccc(F)cc2)s1 | – | – | ? | – | ?
O=c1cc(-c2ccccc2)[nH]n1-c1ccccc1 | – | · | ? | – | ·
COc1ccccc1Cc1nc2ccccc2nc1SCC(=O)Nc1ccccc1C(F)(F)F | – | · | – | · | ·
COc1ccc(/C=N/NC(=O)c2ccoc2C)cc1OC | – | – | – | – | –
O=S(=O)(c1ccc(Cl)cc1)N1CCN(C(=S)Nc2ccc(F)c(Cl)c2)CC1 | – | ? | 8.9µM | – | ?
CN(C)C(=S)NC1CCS(=O)(=O)C1 (stereo unspecified) | – | – | – | – | –
CC(C)(C)NC(=O)[C@H]1CC[C@H]2[C@@H]3CC=C4C=C(C(=O)O)CC[C@@]4(C)[C@H]3CC[C@]12C | · | · | · | – | ·
O=c1[nH]c(=O)c2[nH]c(=O)[nH]c2[nH]1 | · | – | · | – | –
CCOC(=O)c1c(C)[nH]c(C(=O)N/N=C/c2cccc(OC)c2)c1C | ? | – | ? | – | ?
CCN(Cc1ccccc1)S(=O)(=O)c1cc(C(=O)NC2CCCCCC2)ccc1OC | – | – | 2.2µM | – | –
O=C(CSC1=NCCS1)Nc1ccnc2ccccc12 | ? | 4µM | – | – | –
O=S(=O)(NCC(c1ccco1)N1CCN(c2ccc(F)cc2)CC1)c1ccc2c(c1)OCCO2 (stereo unspecified) | – | – | 10µM | – | ?
NNC(=O)COc1cccc2cccnc12 | – | – | – | – | ?
CSc1ncc(C(=O)NCc2cccc(Br)c2)c(-c2ccccc2)n1 | – | · | – | · | ·
SMILES | GLP1R cytotox | VP16 counter | GLP-1R inv ag | GLP1R ag | RORg inh
Fc1ccc(C(CNC(=S)NC2CCCCC2)N2CCOCC2)cc1 (stereo unspecified) | – | ? | – | – | 8.91µM
COCCNc1nnc(SCC(=O)c2c[nH]c3ccccc23)s1 | – | 35µM | – | – | ?
O=C(N/N=C/C1CC=CCC1)c1cc(Br)ccc1O (stereo unspecified) | – | ? | – | – | ?
Cc1ccc(-c2nc3c4cnn(-c5cc(Cl)ccc5Cl)c4ncn3n2)cc1 | – | · | – | · | ·
COc1cccc2c1OCC(C(=O)Nc1nccs1)=C2 | – | ? | – | – | 11.2µM
COC(=O)c1ccccc1NC(=O)C1=C(C)C(=O)OC12CCCCCC2 | – | · | – | · | ·
Cc1ccccc1C(=O)N/N=C/c1ccncc1 | – | – | – | – | –
CC(C)(C)NC(=S)NNC(=O)c1ccncc1 | ? | 17.8µM | – | – | 1.12µM
CCOC(=O)c1c(NC(=O)CSc2cn(CCNC(=O)c3ccccc3F)c3ccccc23)sc2c1CCC2 | – | · | – | – | ·
CCCCC(=O)Nc1c(C(=O)N2CCN(c3ccccc3)CC2)oc2ccccc12 | – | · | ? | · | ·
COC(=O)c1sccc1NC(=S)Nc1cc(C)cc(C)c1 | ? | 4.5µM | – | – | 5µM
CCCCNC(=S)NNC(=O)c1c(Cl)c(C)nn1C | – | – | ? | – | 1.4µM
O=C(/C=C/c1ccc([N+](=O)[O-])cc1)N1CCN(Cc2ccccc2)CC1 | – | – | – | – | ?
CCOC(=O)c1cc(C(=O)OCC)cc(-n2cc(O)c(C(=O)OCC)n2)c1 | – | 11.2µM | – | – | ?
CCCCCCCCN1C(=O)[C@H](CC(=O)NCc2ccc(OC)c(OC)c2)C[C@@]2(C(=O)OCC)CCCC=C12 | ? | · | 10µM | – | ·
CC(C)C(NC(=O)C12CC3CC(CC(C3)C1)C2)C(=O)NC1=NCCS1 (stereo unspecified) | · | – | · | · | 17.8µM
O=C1NC(=S)N/C1=C\c1cccnc1 | – | ? | – | – | 2µM
O=C(/C=C(\O)c1ccccc1)C(=O)NNC(=O)c1ccccc1[N+](=O)[O-] | – | ? | – | – | –
CN(c1ccccc1)S(=O)(=O)c1cccc(C(=O)Nc2ncn[nH]2)c1 | – | ? | – | – | 8.9µM
CCOC(=O)c1ccc(NC(=O)c2nc[nH]c2C(=O)N[C@@H](CC(C)C)C(=O)OCc2ccccc2)cc1 | – | ? | – | – | 1.1µM
COc1ccc(NC(=O)c2oc3ccc(S(=O)(=O)N4CCC5(CC4)OCCO5)cc3c2C)cc1Cl | – | · | – | · | ·
OCC(O)CS (stereo unspecified) | · | – | · | – | –[10 µM]
CC/C(C)=N/NC(=S)NCc1ccco1 | – | ? | – | – | 10µM
Cc1ccc(-n2cnc3scc(-c4cccs4)c3c2=O)cc1 | – | – | 10µM | – | ?
CCOc1ccc(OCC)c(NS(=O)(=O)c2ccc3c(c2)n(C)c(=O)c(=O)n3C)c1 | – | · | – | – | 0.32µM
O=C(NC(=S)NC(CO)Cc1ccccc1)c1ccc(F)cc1 (stereo unspecified) | – | ? | ? | – | 11µM
O=C(CSc1nnc(-c2cccc(F)c2)o1)Nc1nncs1 | – | ? | – | – | 13µM
CCCCNC(=O)CSc1nc2ccccc2nc1Cc1ccc(Cl)cc1 | – | · | – | · | ·
CC(=O)Nc1ccc(C2=NNC(=Nc3cccc(S(=O)(=O)N(C)C)c3)SC2)cc1 | ? | ? | ? | – | –
